# In PubChem BioAssay (Tox21):
# Results filed as inconclusive are left out. Entries that show only a call come without a potency. Unmarked numbers belong to inactive results. Activity calls are given as the source filed them. Calls follow the shape of the dose curve; as a rule, active = well fitted cell-killing curve with a large enough effect in the repeat runs; inconclusive = weak or mixed curves; inactive = flat fitted curve, though single readings scatter.
# Experiment: qHTS RealTime-Glo MT Cell Viability Assay in HepG2 cells - 24 hour (AID 1224867); also: nearly all actives have a fitted effect of over 50% in size
# Conditions: RealTime-Glo luminescence; series mostly up to 76.8 µM
# How it was run: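 HepG2 cells were seeded at 600 cells/well together with NanoLuc luciferase and a cell-permeant prosubstrate, preincubated 5 h at 37 C/5% CO2, then pin-dosed with compounds in DMSO. Nonlytic luminescence from viable cells was read at each time point.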
Compound,Potency,"activity change, negative = cytotoxicity"
OCCN(CCO)c1ccccc1,inactive,–
O=C1CCCCC1C1CCCCC1 (stereo unspecified),inactive,–
CCCCc1ccc2nc(NC(=O)OC)[nH]c2c1,inactive,–
Cc1nc(-c2ccccn2)ncc1C(=O)Nn1cc(C)c2cc(F)ccc21,inactive,–
C=CCCC=C,inactive,–
O=C(CC(=O)C(F)(F)F)c1ccccc1,inactive,–
C[C@]12CCC(=O)C=C1CC[C@@H]1[C@@H]2CC[C@@]2(C)[C@H]1CC[C@]2(O)C(=O)CO,inactive,–
Clc1cccc(-c2cc(Cl)cc(Cl)c2)c1,inactive,–
Cc1cc2nc(N)sc2cc1C,inactive,–
Cc1ccc(C=O)s1,inactive,–
O=C(O)CN(CCN(CC(=O)O)CC(=O)O)CCN(CC(=O)O)CC(=O)O,–,0.5% [at 15.8 µM]
CN(C)CCOc1ccccc1Cc1ccccc1,inactive,–
OCc1c2ccccc2cc2ccccc12,inactive,–
CC(C)NC[C@@H](O)COc1cccc2ccccc12,inactive,–
O=Cc1ccc(O)c(O)c1O,inactive,–
NC(Cc1ccc(F)cc1)C(=O)O (stereo unspecified),–,-1.43% [at 6.97 µM]
CC(=O)N(CC(O)CN(C(C)=O)c1c(I)c(C(=O)NCC(O)CO)c(I)c(C(=O)NCC(O)CO)c1I)c1c(I)c(C(=O)NCC(O)CO)c(I)c(C(=O)NCC(O)CO)c1I (stereo unspecified),inactive,–
O=C1CCN(c2ccccc2)N1,inactive,–
CC(C)NCC(O)COc1ccc(CCOCC2CC2)cc1 (stereo unspecified),inactive,–
CC1=C(CC(=O)O)c2cc(F)ccc2/C1=C\c1ccc(S(C)(=O)=O)cc1,inactive,–
CC(C)C1=CC2=CC[C@@H]3[C@](C)(CCC[C@@]3(C)C(=O)O)[C@H]2CC1,inactive,–
